Experimental data taken from PubChem BioAssay AID504700 (The Scripps Research Institute Molecular Screening Center, 2011).
Among all 340,000 compounds or so, about 270 (0.079%) were called active. This excerpt belongs to a sample that is enriched for actives. Unmarked numbers belong to inactive results.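 The calls were made as follows: active = activation above a cutoff set at the mean over all compounds plus 3 SD (cut at about 18% in these data); inactive = the rest.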 Where a SMILES comes first, the peptide text is derived from it.

These compounds were tested against cAMP-dependent protein kinase catalytic subunit beta (Homo sapiens) + cAMP-dependent protein kinase type II-beta regulatory subunit (Homo sapiens) (UniProt P22694+P31323) (assay: compounds dissociating PKAc from R2B subunit – biochemical, fluorescence polarization, Cy5-IP20, human, primary screen (AID 504700;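 also: higher means more holoenzyme dissociation and a rise in polarization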)). Settings: PKA-R2B holoenzyme dissociation, at 11.4 µM, active compounds read high, 0% DMSO only, 100% 113 µM cGMP, R2B truncated from residue 108, S112A mutant.
Chain of cAMP-dependent protein kinase catalytic subunit beta (Homo sapiens) + cAMP-dependent protein kinase type II-beta regulatory subunit (Homo sapiens) (P31323 whole entry, looked up, other chains not shown, the tested form may be a part): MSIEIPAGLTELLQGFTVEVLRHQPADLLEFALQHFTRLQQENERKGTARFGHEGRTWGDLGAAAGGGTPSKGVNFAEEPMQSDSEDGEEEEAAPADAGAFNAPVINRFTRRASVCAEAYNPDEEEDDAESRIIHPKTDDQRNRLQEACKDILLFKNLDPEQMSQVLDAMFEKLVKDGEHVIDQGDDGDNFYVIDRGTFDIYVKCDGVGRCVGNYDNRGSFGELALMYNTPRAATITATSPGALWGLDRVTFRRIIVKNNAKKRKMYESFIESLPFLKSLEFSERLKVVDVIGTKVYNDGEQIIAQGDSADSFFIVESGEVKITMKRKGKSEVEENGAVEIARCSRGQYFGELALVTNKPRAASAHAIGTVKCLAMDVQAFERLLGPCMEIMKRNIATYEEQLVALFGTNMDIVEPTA

| SMILES | activation |
| --- | --- |
| CC(C)(C)c1ccc(C(=O)N2CCC(C(=O)N3CCCCC3)CC2)cc1 | 19.2% (active) |
| O=C(NCc1ccccc1)C1CNCC(C(=O)NCc2ccccc2)C1 (centres undefined) | 9% |
| COc1ccc(OC)c(NC(=O)C2CCCN2S(=O)(=O)c2ccc3c(c2)CC(C)N3C(C)=O)c1 (centres undefined) | -3.21% |
| COc1cc2c(=O)n(C)c3ccccc3c2cc1OC | -7.59% |
| COc1ccc(C(C)(C)C)cc1NC(=O)CN(C)C1=NS(=O)(=O)c2ccccc21 | -0.8% |
| CC(C)C1CCN(C(=O)C2CCC(=O)N(C3CCCCCC3)C2)CC1 (centres undefined) | -0.9% |
| COc1ccc(C/C(C)=N/NC(=O)c2cc(C)oc2C)cc1 | -9.63% |
| COc1ccccc1-n1c(SCC(=O)Nc2ccc(Cl)cc2)nc(O)c(Cc2ccccc2)c1=O | 0.18% |
| COc1cccc(Nc2nnc(SCC(=O)N3CC(=O)Nc4ccccc43)s2)c1 | -4.91% |
| O=S(=O)(NCCc1ccncc1)c1ccccc1 | -6.62% |
| Cc1ccc(S(=O)(=O)N2C[C@H]3n4c(=O)ccc(=O)n4C[C@H](OC(=O)NC4CCCC4)[C@@]3(O)C2)cc1 | 8.63% |
| O=C(CCc1ccc(O)cc1)NN=Cc1cc(Br)ccc1O | -5.67% |
| COc1ccc(-c2ccc3[nH]c4c(c3c2)CCN2C[C@H]3[C@H](C)ON(C)[C@H]3C[C@@H]42)cc1 | -1.96% |
| CN1CCn2cnc(C(=O)NCC(=O)OC(C)(C)C)c2C1=O | 6.86% |
| CC1CCN(c2ccc3c(c2)S(=O)(=O)c2cc(C(=O)O)ccc2C3=O)CC1 | -8.29% |
| CNC(=O)C1CN(C(=O)c2cccc(S(=O)(=O)N3CCc4ccccc43)c2)c2ccccc2O1 (centres undefined) | 1.53% |
| COc1ccc(C(=O)CSc2nnc(NC(=O)C3CC(=O)N(c4cccc(OC)c4)C3)s2)cc1 (centres undefined) | -12.2% |
| O=C(CNC(=O)c1ccccc1)NCC(=O)OCC(=O)c1ccccc1 (HELM PEPTIDE1{[O=C(c1ccccc1)[*:2]].G.G.[O=C(CO[*:1])c1ccccc1]}$$$$V2.0) | 22.6% (active) |
| CC(C)N=C1CCCC1C(=S)SSC(=S)C1CCCC1=NC(C)C (centres undefined) | -0.99% |
| COc1cc(C)c(CN2CCN(C(=O)CCC(=O)c3ccc(C)s3)CC2)cc1OC | -4.23% |
| O=C(NCc1nnnn1-c1ccc(Cl)cc1)c1ccc([N+](=O)[O-])o1 | -12% |
| O=Nc1c(O)cc(O)c2ccccc12 | -0.7% |
| C[C@H]1Cn2cnc(C(=O)N[C@@H](Cc3c[nH]c4ccccc34)C(=O)OC(C)(C)C)c2C(=O)N1 | -2.27% |
| C[C@@H]1Cn2cnc(C(=O)Nc3ccc(CNC(=O)OC(C)(C)C)cc3)c2C(=O)N1 | -0.19% |
| O=C(O)C1CCCN1c1nc(Cl)ccc1[N+](=O)[O-] (centres undefined) | 5.76% |
| Cc1ccc(CN(C)C[C@@H]2OCc3cnnn3CCCC(=O)N([C@@H](C)CO)C[C@H]2C)cc1 | -5.57% |
| Cc1ccc([C@H]2N[C@]3(CCCN(CC4CCCCC4)C3=O)[C@H]3C(=O)N(Cc4ccccc4)C(=O)[C@@H]23)cc1 | -3.62% |

| SMILES | activation |
| --- | --- |
| O=C(O)C1=C(C(=O)O)C2CCC1C2 | 19.1% (active) |
| Cc1ccc(-c2ccc(CN3C(C)C(=O)N(Cc4cn(CCC5OCCCO5)nn4)CCS3(=O)=O)cc2)cc1 (centres undefined) | -0.73% |
| COc1ccc(S(=O)(=O)N2CCCCC2)cc1C(=O)NC1CCS(=O)(=O)C1 (centres undefined) | -9.4% |
| O=C(CN(C(=O)CCC(=O)Nc1nccs1)c1ccc(F)cc1)NCc1ccc2c(c1)OCO2 | 18.4% (active) |
| CCN(CC)C(=O)C1=C(C)N(Cc2ccc(F)cc2)C(=O)C(CC(=O)NCc2cccc3ccccc23)C1 (centres undefined) | 1.37% |
| CC1(C)CC(=O)C=C(c2ccc(COC(=O)c3cc(F)cc(F)c3)cc2)C1=O | 4.64% |
| N#Cc1ccccc1CN1C(=O)S/C(=C/c2cccn2-c2cccc(C(=O)O)c2)C1=O | 24.5% (active) |
| CC(C)(C)c1nnc(N/N=C/c2ccc(O)cc2)n(N)c1=O | 21.1% (active) |
| Cc1cc2c3ccccc3[nH]c(=O)n2n1 | -8.33% |
| CCCCN1C[C@H](c2ccc(Br)cc2)[C@@H](CC(=O)Nc2ccc(Br)cc2)C1=O | 2.46% |
| CC(=O)Nc1c(-c2ccc(C)cc2)nc2ccc(Cl)cn12 | -8.99% |
| CCC1NC(=O)c2cccnc2-n2c1nc1ccc(C)cc1c2=O (centres undefined) | 2.84% |
| COc1ccc(C(=O)NCC2CCCO2)cc1S(=O)(=O)NCc1ccc(Cl)cc1 (centres undefined) | -8.65% |
| COc1ccccc1-c1n[nH]nc1C1=CC(=O)CC(C)(C)C1 | -8.69% |
| O=C(NCCOc1ccccc1)N1[C@H]2CC[C@@H]1C=C(c1ccc(F)cc1OCc1ccccc1)C2 | -0.02% |
| CCC(C)(C)NC(=O)CN(C(=O)CCC(=O)Nc1nccs1)c1ccc2c(c1)OCO2 | 6.11% |
| COc1ccc(CN2C(=O)C(CC(=O)NCCN3CCOCC3)CC(C(=O)N(C(C)C)C(C)C)=C2C)cc1 (centres undefined) | -6% |
| C[C@H]1CN([C@@H](C)CO)C(=O)c2cc(-c3cccc(F)c3)cnc2O[C@@H]1CN(C)S(C)(=O)=O | 4.49% |
| CSc1ncnc2c1ncn2CCCNCC(C)c1ccccc1 (centres undefined) | -3.46% |
| COC(=O)C[C@H]1C[C@@H]2c3cc(NC(=O)Nc4ccccc4)ccc3O[C@@H]2[C@@H](CO)O1 | 6.99% |
| N#CCCN(C(=O)Nc1ccc(Cl)c(Cl)c1)C1CCCCC1 | 1.61% |
| NC(=O)C1CCN(C(=O)c2ccc(C(F)(F)F)cc2)CC1 | -0.72% |
| O=C(N=C1SC2CS(=O)(=O)CC2N1Cc1ccccc1)c1ccccc1 (centres undefined) | 1.79% |
| COc1ccc(-n2c(-c3ccc(Cl)cc3)n[nH]c2=S)c(OC)c1 | 13% |
| CCOc1cc(/C=N/NC(=O)c2ccncc2)cc(Br)c1O | -1.34% |
| COc1ccc(NC(=O)CN(C)C(=O)c2cc(C)oc2C)cc1 | 7.31% |
| COc1ccc(C(CNC(=O)c2ccc(OCc3cscn3)cc2)N2CCCC2)cc1 (centres undefined) | 3.82% |

| SMILES | activation |
| --- | --- |
| CSc1ncccc1C(=O)N1CCCC(Nc2ccc(F)c(F)c2)C1 (centres undefined) | -3.17% |
| COc1cc(NC(=O)C2=C(C)OCCS2)c(Cl)cc1C(=O)NCCCN1CCCC(C)C1 (centres undefined) | -6.54% |
| O=c1[nH]c2ccccc2n1C1CCN(CCOc2ccccc2)CC1 | -11% |
| O=C(NCCc1cccc(F)c1)C1CC(O)CN1C(=O)Nc1ccccc1 (centres undefined) | -8.6% |
| COC(=O)C[C@H]1C[C@@H]2c3cc(N(C)C)ccc3O[C@@H]2[C@H](CO)O1 | 5.15% |
| COc1ccc([C@H]2N[C@]3(CCCN(Cc4ccco4)C3=O)[C@H]3C(=O)N(C)C(=O)[C@@H]23)cc1 | -1.07% |
| CSC1=NN(c2ccccc2)CN(c2ccccc2)N1C | 9.82% |
| COc1ccc(-c2cnc3c(c2)C(=O)N([C@H](C)CO)C[C@@H](C)[C@H](CN(C)Cc2ccccc2)O3)cc1 | 5.52% |
| C[C@H]1CN([C@@H](C)CO)C(=O)CCCn2cc(nn2)CO[C@@H]1CN(C)S(=O)(=O)c1ccc(-c2ccccc2)cc1 | -2.02% |
| CCCCN(C(C)=O)c1ccc2c(c1)C1CC2CCN1Cc1ccccc1 (centres undefined) | 2.7% |
| C=CCOc1cccc(C2C(C(=O)c3ccc(C)o3)=C(O)C(=O)N2CCN2CCOCC2)c1 (centres undefined) | 2.21% |
| CCOc1ccc(NS(=O)(=O)c2ccc(C(=O)NCC3CCCO3)cc2)cc1 (centres undefined) | -2.2% |
| O=C(CC(CC(=O)c1ccccc1)c1ccco1)c1ccccc1 | -2.04% |
| CC(C)[C@H](NC(=O)c1ccccc1F)C(=O)Nc1cccc(S(=O)(=O)N2CCOCC2)c1 | 4.82% |
| C[C@@H]1CN([C@@H](C)CO)C(=O)c2cc(Br)cnc2O[C@H]1CN(C)Cc1ccc(-c2ccccc2)cc1 | 1.42% |
| CCCCN1CC(C)(C)[C@H](CC(=O)Nc2ccc(Br)cc2)C1=O | -7.25% |
| C[C@@H]1CN([C@@H](C)CO)C(=O)CCCn2nncc2CO[C@H]1CN(C)C(=O)Nc1ccc(C(F)(F)F)cc1 | -17.1% |
| O=S(=O)(NCCNS(=O)(=O)c1ccccc1)c1ccccc1 | 21.6% (active) |
| CCN(CC)CCN(C(=O)c1ccc2c(c1)CCCC2)c1nc2c(OC)cccc2s1 | -1.68% |
| CCc1c(N=O)c(-c2ccccc2)n(O)[n+]1[O-] | -1.7% |
| C[C@@H]1CN([C@H](C)CO)C(=O)c2cc(-c3ccc(F)cc3)cnc2O[C@H]1CN(C)C(=O)c1ccc(F)cc1 | -10.7% |
| C[C@@H]1CN([C@H](C)CO)C(=O)CCCn2nncc2CO[C@@H]1CN(C)C(=O)OCc1ccccc1 | -4.31% |
| CC1=C(C(=O)N2CCOCC2)CC(CC(=O)NCC2CCCCC2)C(=O)N1Cc1ccc(F)cc1 (centres undefined) | -0.55% |
| O=C(OCC(=O)N1CCCCCC1)c1cccc(Cl)c1Cl | -0.23% |
| O=C(Nc1cc(F)ccc1F)c1ccc2c(=O)n3c(nc2c1)CCC3 | 0.72% |
